GC-B act: GC-B (human) receptor activation; AID 1920062; P20594; HEK293-GC-B cells, CNP EC30, cGMP TR-FRET; 0% at EC30 CNP, 100% saturating CNP; hit rate 0.11% among 370,000; activation, % at 10 µM;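 active = activation at 10 µM reaching about 35% in either raw or pattern-adjusted values, limit read from the data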
NPR1 activator: GC-A (human) enzyme activation; P16066; HEK293 GC-A cells, cGMP TR-FRET, EC30 ANP; 0% at EC30 ANP, 100% saturating ANP; activation, % at 10 µM; hit rate 0.14% among 370,000; in the data active = activation above about 40%
MsrA act: activates bovine MsrA enzyme; hit rate 0.3% among 360,000; purified bovine MsrA, absorbance read-out; activation, % at 10.6 µM; in the data active = activation above about 7.5%
MsrA inhibitor: inhibitors of bovine MsrA | purified bovine MsrA, absorbance read-out | inhibition, % at 15.5 µM | hit rate 0.75% among 360,000 | AID 651718
MsrA conf: confirmation of bovine MsrA inhibitors. purified bovine MsrA, absorbance read-out. AID 651822. hit rate 41% among 2,300. inhibition, % at 15.5 µM. shares compounds with MsrA inhibitor;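 note: coupled to thioredoxin reductase with NADPH and selenocystamine and DMSO as substrate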
Of the large screens only hits and unclear results are named; the others gave an inactive call (follow-up assays come after a bar, where shown). An excerpt weighted towards active compounds, which were near 1.2% of everything screened. Cut-off read from the data, not from the text of the source, unless noted: active = inhibition above about 4.5%; inactive = the rest.

CCOC(=O)c1nn(-c2ccc(F)cc2)c(=O)c2c(N)scc12	none
CCC(C)Oc1ccc(/C=C/c2[nH]c(=O)[nH]c(=O)c2[N+](=O)[O-])cc1OC (configuration not stated)	MsrA inhibitor 7.6 | MsrA conf 4.6
C[C@H]1Cn2cnc(C(=O)N3CCN(c4ccccc4)CC3)c2C(=O)N1	none (no result: MsrA act)
O=C(NC(=S)NNC(=O)c1cc2ccccc2cc1O)c1ccco1	MsrA inhibitor 6.5 | MsrA conf inactive
CCOC(=O)NN1C(=O)c2ccccc2NC1c1ccc(N(C)C)cc1 (configuration not stated)	none
Nc1ncnc(Nc2cccc(F)c2)n1	none
O=[N+]([O-])c1cccc(-c2ccc(C(=S)N3CCOCC3)o2)c1	MsrA inhibitor 5.1 | MsrA conf 5.6
CN(C)/N=C/c1ccc([N+](=O)[O-])cc1[N+](=O)[O-]	MsrA inhibitor 7.7 | MsrA conf inactive
COc1cccc(/C=N/NC(=O)c2cc3c(OC)c(OC)ccc3[nH]2)c1OC	MsrA inhibitor 6.3 | MsrA conf 4.6
COc1nc(NCCN2CCOCC2)nc(Nc2ccc([N+](=O)[O-])cc2)n1	MsrA inhibitor 4.8 | MsrA conf inactive
Cc1cccc(C)c1-n1cccc1/C=C1/C(=N)N2C(=NC1=O)SN=C2S(C)(=O)=O	MsrA inhibitor 7.4 | MsrA conf 5.8
Cc1ccc(C(=O)NCC(=O)NCC(=O)OCC(=O)c2ccc(F)cc2)cc1	MsrA inhibitor 52 | MsrA conf inactive
O=C1OC(c2ccccc2)=N/C1=C\C=C\c1ccco1	MsrA inhibitor 4.9 | MsrA conf inactive
O=C(NCc1cccs1)C1C2C=CC3(CN(Cc4ccccc4)C(=O)C13)O2 (configuration not stated)	none (no result: MsrA act, MsrA inhibitor)
Clc1ccc(-n2c(Cc3cccs3)nnc2SC/C=C/c2ccccc2)cc1	none (no result: MsrA act, MsrA inhibitor)
Cc1nn(-c2ccccc2)c(C)c1/C=N\N1CCN(Cc2ccccc2Cl)CC1	none (no result: MsrA act, MsrA inhibitor)
O=C(N/N=C/c1ccc([N+](=O)[O-])cc1)c1cc(C2CC2)[nH]n1	MsrA inhibitor 5.3 | MsrA conf 5.3
N#C/C(=C\c1ccc(O)c(Br)c1)C(=O)NCc1ccccc1	none
COc1cccc(/C=N/NC(=O)c2cc3c(OC)cccc3[nH]2)c1O	none
CCCCc1nc(SCC(=O)N2CCCC2)c2c(=O)n(C)c(=O)n(C)c2n1	MsrA inhibitor 7.5 | MsrA conf 6.9
O=c1nc(N2CCOCC2)nc(N/N=C/c2ccc3c(c2)OCO3)[nH]1	MsrA inhibitor 5.5 | MsrA conf inactive
C/C(=N/O)c1cc(C(C)(C)C)c(O)c(C(C)(C)C)c1	MsrA inhibitor 12 | MsrA conf 11
CS(=O)(=O)c1ccc2nc(NC(=O)c3ccco3)sc2c1	MsrA inhibitor 5.7 | MsrA conf 4.7
COC(=O)C1=C(C)NC(=S)N(C(C)=O)C1c1ccc(OC)c(OC)c1 (configuration not stated)	MsrA inhibitor 4.7 | MsrA conf inactive
Cc1ccsc1/C=N/NC(=O)c1cccs1	none
CN(Cc1cnn(C)c1)Cc1nc(COc2ccccc2)no1	none
Clc1ccccc1CSc1nnc(-c2ccccn2)n1Cc1ccco1	none
COc1c(O)ccc(/C=N\NC(=O)c2ccc3c(c2)OCO3)c1[N+](=O)[O-]	MsrA inhibitor 8.1 | MsrA conf 4.9
COC(=O)c1cc(S(=O)(=O)NCC2CCN(C(=O)C(=O)c3cccs3)CC2)cs1	none (no result: MsrA act)
Cc1ccc(Cn2cc(CN3[C@H](C)COc4cc(Br)ccc4S3(=O)=O)nn2)cc1	none (no result: MsrA act, MsrA inhibitor)
COc1cc(/C=N/Nc2nc3c(c(=O)n(C)c(=O)n3C)n2Cc2ccccc2)ccc1OC(=O)c1ccco1	MsrA inhibitor 5.4 | MsrA conf inactive
O=C(O)CCC(=O)N1c2ccccc2NC2=C(C(=O)CC(c3ccc(F)cc3)C2)C1c1ccc([N+](=O)[O-])o1 (configuration not stated)	MsrA inhibitor 7.0 | MsrA conf 4.6
O=C(NCC1COCCO1)C1CCN(S(=O)(=O)c2cccc3ccccc23)CC1 (configuration not stated)	none (no result: MsrA act, MsrA inhibitor)
CN(Cc1ccccc1)C(=O)COC(=O)c1cc([N+](=O)[O-])ccc1N1CCOCC1	none
O=C(N=Nc1c(O)[nH]c2ccccc12)c1ccccc1NS(=O)(=O)c1cccs1	MsrA inhibitor 4.8 | MsrA conf inactive
CCOc1ccc(-c2nnc(-c3ccncc3)o2)cc1OCC	MsrA inhibitor 4.9 | MsrA conf inactive
Cc1ccc(-c2cc(C(=O)NN=Cc3sccc3C)[nH]n2)cc1C	none (no result: MsrA act, MsrA inhibitor)
Fc1ccc(C2=Nn3c(nnc3C3CCCCC3)SC2)cc1	none (no result: MsrA act, MsrA inhibitor)
Cc1cccc(-c2n[nH]c(=S)n2/N=C/C=C/c2ccco2)c1	none
CC(=O)N1CCN(C(=O)c2ccc(CNC(=O)c3cccc(Br)c3)cc2)CC1	none (no result: MsrA act, MsrA inhibitor)
CC1(C)CC(=O)N(CC(=O)N2CCN(c3ccc(F)cc3)CC2)c2ccccc2S1(=O)=O	none (no result: MsrA act, MsrA inhibitor)
C=CCN1C(c2ccccc2)=CS/C1=C(\C#N)c1nnc2n1CCCCC2	MsrA inhibitor 4.8 | MsrA conf inactive
O=C1OC(c2ccccc2)=N/C1=C\C=C\c1ccccc1[N+](=O)[O-]	none
Cc1cccc(N2C(=O)C3CCCN3C2=S)c1 (configuration not stated)	none
CC(=O)NN1C(=O)c2ccccc2NC1c1ccc(N(C)C)cc1 (configuration not stated)	MsrA inhibitor 6.3 | MsrA conf inactive
COc1ccccc1S(=O)(=O)N(C)C[C@H]1Oc2cc(Br)ccc2S(=O)(=O)N([C@H](C)CO)C[C@H]1C	MsrA inhibitor 5.6 (no result: MsrA act) | MsrA conf inactive
O=C(NCc1ccc(Cl)cc1)OCCN1C(=O)CCC12CCC(c1ccccc1)CC2 (configuration not stated)	none (no result: MsrA act, MsrA inhibitor)
O=C(OCCN1CCCCC1)C1(c2ccccc2)CCCC1	none
O=C1NCCN1CCN1CCC(c2cn(-c3ccc(F)cc3)c3ccc(Cl)cc23)CC1	none (no result: MsrA act, MsrA inhibitor)
Cc1ccc(S(=O)(=O)N2CCN(S(=O)(=O)c3ccc(C)cc3)C2)cc1	MsrA inhibitor 5.5 | MsrA conf inactive
Cc1nn(Cc2ccc(Cl)cc2)c(=O)n1N(C)c1ncc(C(F)(F)F)cc1Cl	MsrA inhibitor 15 | MsrA conf 13
O=C(N/N=C/c1ccc([N+](=O)[O-])cc1)c1ccc2nc[nH]c2c1	MsrA inhibitor 5.6 | MsrA conf 4.8
Cn1c(=NC(=O)c2ccco2)sc2ccccc21	MsrA inhibitor 7.5 | MsrA conf 5.6
COc1c(O)ccc(/C=N/NC(=O)c2ccc3c(c2)OCCO3)c1[N+](=O)[O-]	MsrA inhibitor 7.2 | MsrA conf inactive
Cc1ccc(S(=O)(=O)/N=C/c2ccc(N(C)C)cc2)cc1	MsrA inhibitor 6.7 | MsrA conf inactive
CC(C)Oc1cccc(-c2csc(N3CCC(C(N)=O)CC3)n2)c1	none (no result: MsrA act, MsrA inhibitor)
O=c1oc2ccccc2cc1-c1cn2cccnc2n1	MsrA inhibitor 5.8 | MsrA conf 5.0
Cc1cc(NS(=O)(=O)c2ccc(NC(=O)/C=C/c3ccco3)cc2)nc(C)n1	MsrA inhibitor 6.7 | MsrA conf 4.8
O=C(NNC(=S)NC(=O)c1ccco1)c1ccc(NC(=O)c2ccccc2)cc1	MsrA inhibitor 5.2 | MsrA conf inactive

Source: PubChem (several laboratories)
